# A selection: hits, their analogues and other compounds. The true share with any hit is near 4.8%.
# ATXN viability – reduces viability in counter-screen for ATXN expression inhibitors. Potency, µM (doses to about 56.7 µM), most hits filed as cytotoxic. S2 cells (HEK-293 line with an ATXN2-luciferase reporter) viability, CellTiter-Fluor protease fluorescence, 24 h. actives 0.49% (n = 400,000); note: potency is the fitted concentration of half-maximal effect; nearly all actives have a fitted effect of over 40% in size
# IL1B secr inh – blocks inflammasome-driven IL-1 beta release. THP-1 LPS/ATP IL-1B secretion, AlphaLISA, 16 h; hits give low values. activity change, % at 57.5 µM. actives 4.7% (n = 360,000); in the data active = activity change below about -50%; inconclusive = mostly about -30% to -49%; note: % is set by controls: 0 for no effect and ±100 for the full control effect
#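 Secreted IL-1B measured by AlphaLISA bead assay after 16 h compound exposure of THP-1 cells; compounds (final up to 57.5 uM) added 1 h before LPS (250 ng/mL) and ATP (1.25 mM) stimulation; lower signal means less secretion.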
# USP1 inh – blocks the human USP1/UAF1 deubiquitinase complex; AID 743255; actives 0.23% (n = 390,000); O94782; recombinant USP1/UAF1, Ub-Rhodamine cleavage fluorescence; Potency, µM (series often up to 57.1 µM), inactives show at the top dose activity change, negative = inhibition, actives largely listed as inhibitors; note: potency is the fitted concentration of half-maximal effect; % is set by controls: 0 for no effect and ±100 for the full control effect; nearly all actives have a fitted effect of over 60% in size
#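 High-throughput fluorogenic screen: 1nM USP1/UAF1 complex, Ub-Rho substrate 150nM final, 50mM HEPES pH 7.8 with 0.5mM EDTA, 0.1 mg/ml BSA, 1mM TCEP and 0.01% Tween-20.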
# ATXN2 expr inh – reduces ATXN2 reporter expression in HEK-293 cells; HEK-293 ATXN2-luciferase reporter, luminescence, 24 h; Potency, µM (highest dose often 57 µM), inactives show at the top dose activity change, negative = inhibition, most hits filed as inhibitors; actives 0.72% (n = 360,000); note: potency is the fitted concentration of half-maximal effect; % is set by controls: 0 for no effect and ±100 for the full control effect; nearly all actives have a fitted effect of over 55% in size
#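 qHTS (up to 57 uM final) was run with 24 h compound exposure of reporter cells at 37 °C. Each well was multiplexed: SteadyGlo luminescence measured ATXN2-luciferase expression after a fluorogenic Gly-Phe-AFC viability readout (25 uM final).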
# USP2a block – USP2a (human) protease inhibition; O75604; USP2 core, Ub-CHOP2 coupled fluorogenic reporter, 485/531; Potency, µM (series often up to 38.3 µM), inactives show at the top dose activity change, negative = inhibition, most hits filed as inhibitors; actives 0.01% (n = 330,000); AID 463254;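 note: potency is the fitted concentration of half-maximal effect; plate controls were DMSO wells for no effect and full inhibition by NEM control for full effect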
# Target sequence (O75604 whole entry, looked up): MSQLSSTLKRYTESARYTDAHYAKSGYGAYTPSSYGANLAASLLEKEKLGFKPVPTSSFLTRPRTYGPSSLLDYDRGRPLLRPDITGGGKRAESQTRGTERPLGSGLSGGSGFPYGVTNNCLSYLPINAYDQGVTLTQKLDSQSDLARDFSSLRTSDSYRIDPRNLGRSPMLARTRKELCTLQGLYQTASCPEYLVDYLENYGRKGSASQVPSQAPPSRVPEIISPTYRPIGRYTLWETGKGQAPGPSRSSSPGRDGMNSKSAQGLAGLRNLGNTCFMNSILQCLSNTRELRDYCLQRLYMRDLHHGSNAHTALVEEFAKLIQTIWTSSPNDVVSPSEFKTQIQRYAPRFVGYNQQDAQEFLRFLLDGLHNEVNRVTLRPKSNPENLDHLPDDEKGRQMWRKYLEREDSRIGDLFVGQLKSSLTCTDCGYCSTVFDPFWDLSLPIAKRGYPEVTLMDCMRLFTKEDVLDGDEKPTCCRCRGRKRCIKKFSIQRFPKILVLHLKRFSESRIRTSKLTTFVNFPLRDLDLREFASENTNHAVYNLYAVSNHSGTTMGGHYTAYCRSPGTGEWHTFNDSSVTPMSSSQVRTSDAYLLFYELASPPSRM
#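 Deubiquitinase activity read as fluorescence (485/531 nm) after Ub-CHOP2 cleavage activates the enterokinase reporter on its substrate; USP2 core 10nM, Ub-CHOP2 and substrate 25nM each, 30min compound preincubation then 60min RT; data normalized to NEM, curves fitted.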
# The depositor's hits bear a star; i = inactive; ? = inconclusive; / = no result given; [ ] = dose if it differs, or a comment. Unless noted, calls come from the whole dose curve; as a rule, active = well fitted curve in the direction sought with a large enough effect; inconclusive = small, poorly fitted or top-dose-only effect, or another doubt; inactive = no such curve, though single readings can be large; an effect the other way counts as inactive or inconclusive.
SMILES,ATXN viability,IL1B secr inh,USP1 inh,ATXN2 expr inh,USP2a block
COc1ccc(NC(=S)N2CCCN(Cc3cc(C)ccc3C)C2)cc1,i,?,-3.5%,-26.7%,-3.5%
COc1cc2c3nnc(-c4ccc(F)cc4)c-3cn(Cc3ccc(F)cc3)c2cc1OC,i,20.8,-3.3%,?,-9.0%
COc1ccc(CCNC(=O)C2CCN(c3nc4ccccc4nc3C(F)(F)F)CC2)cc1OC,i,/,-19.5%,6.0%,/
COCc1cc(CNC(=O)C2CCC(=O)N(Cc3cccc(OC)c3)C2)[nH]n1 (stereo not given),?,3.1,-15.0%,3.6%,-0.1%
O=C(COc1ccccc1)NC1CCCc2ccccc21 (stereo not given),i,5.0,-18.2%,-8.4%,0.7%
O=C(CSc1nc2[nH]c(=O)cc(O)c2s1)Nc1nncs1,i,-8.8,-7.3%,-3.1%,/
CCCCCCC[C@@H](C/C=C/CCC(=O)N(C)C/C(=C/Cl)C/C(=C\C(=O)N1C[C@H](O)CC1=O)OC)OC,?,-70.6*,?,?,-3.3%
CC(=O)c1cc2c(cc1NC(=O)c1ccc(-n3nc(C)cc3C)cc1)OCO2,i,?,-7.0%,/,/
CC(=O)Nc1cc(-c2cccc(C(=O)NCCN(C)C)c2)cn2c(-c3ccc(S(C)(=O)=O)cc3)cnc12,i,-17.1,/,5.2%,/
CC(C)(CNC(=O)c1ccc(Br)o1)N1CCOCC1,i,-14.5,-15.3%,-0.3%,-1.2%
CCN(CC)S(=O)(=O)c1cc(C(=O)Nc2nncs2)c(Cl)cc1Cl,i,-84.0*,-11.2%,-5.8%,0.4%
Oc1c(Cl)cc(Cl)cc1CNc1ccccn1,i,?,-18.6%,-2.4%,-1.5%
Cc1ccc(OCC(=O)N(Cc2ccc(N(C)C)cc2)C2CCS(=O)(=O)C2)cc1C (stereo not given),i,-71.8*,-0.1%,-5.9%,-2.2%
Cc1ccc(NC(=O)CCN2CCC(Cc3ccccc3)CC2)cc1,i,-82.4*,-18.8%,-9.0%,-1.4%
COCCN(Cc1nc2ccccc2c(=O)[nH]1)C(=O)COc1cccc(C(C)=O)c1,i,2.1,-5.8%,/,-2.9%
C=CS(=O)(=O)c1c2cc(OC)ccc2nc2ccc(OC)cc12,/,-98.4*,?,?,/
O=C(O)/C=C\C(=O)Nc1ccccc1C#Cc1ccccc1,i,-62.2*,-11.2%,7.4%,3.6%
COc1ccc(C(C)=O)cc1CSc1nnc(Nc2ccc(C)cc2)s1,i,-66.5*,-22.8%,-11.9%,3.7%
COc1ccc(Br)cc1CNC(=O)CCc1nc(-c2ccc(C)cc2)no1,i,6.4,-6.2%,-10.9%,-0.4%
CCOc1ccc(-c2nnc(SCC(=O)Nc3ccc4c(c3)c3ccccc3n4CC)n2N)cc1,/,-15.6,-13.7%,31.6µM*,-3.1%
Cn1ccnc1C(O)c1cc(C(C)(C)C)c(O)c(C(C)(C)C)c1 (stereo not given),i,-92.9*,-3.7%,-7.4%,-4.3%
O=S(=O)(/C=C/C=C/S(=O)(=O)c1ccccc1)c1ccccc1,7.52µM*,-101.4*,0.5%,?,/
COc1cc2c3nnc(-c4ccc(F)cc4)c-3cn(Cc3ccccc3)c2cc1OC,i,-95.0*,31.6µM*,15.8µM*,0.3%
CC(=O)NC(CS)C(=O)O (stereo not given),/,/,/,5.9%,/
COc1ccccc1NC(=O)C(=O)NCc1ccncc1,i,3.7,-6.0%,-21.8%[11.3 µM],3.7%
SMILES,ATXN viability,IL1B secr inh,USP1 inh,ATXN2 expr inh,USP2a block
CCOC(=O)C1=C(C)NC(C)=C(C(=O)OCC)C1c1ccc(Br)o1,i,-72.0*,-25.6%,-10.8%,0.6%
COc1cccc(C2(CC(=O)N3CCN(c4nonc4C)CC3)CC(=O)N(C3CCCC3)C2=O)c1 (stereo not given),i,/,/,/,/
Cc1ccc(C)c(C(=O)CN2C3=NCCCN3c3ccccc32)c1,i,-66.4*,-22.5%,-32.6%,2.0%
CC1(C(=O)N/N=C/c2ccc([N+](=O)[O-])o2)CC1(Br)Br (stereo not given),?,-90.1*,-4.0%,?,-3.5%
CCOc1ccc(N(CC(=O)Nc2ccc(OC)cc2)C2=NC3CS(=O)(=O)CC3S2)cc1 (stereo not given),i,-58.4*,-13.5%,-3.5%,-0.9%
O=C1OC(/C(=C\NCc2ccccc2)[N+](=O)[O-])c2ccccc21 (stereo not given),i,-4.7,-3.7%,-11.4%,1.1%
Cc1ccc(/C=C/C(=O)c2cc(Br)ccc2OC(=O)c2ccco2)cc1,i,-14.0,-19.9%,-4.0%,1.5%
O=C1c2cccc3c(N4CCCCC4)ccc(c23)C(=O)N1c1cccc(O)c1,/,-67.7*,?,-0.3%,?
COC(=O)c1ccccc1NC(=O)CN1CCC(n2nnc3cc(C(F)(F)F)ccc32)CC1,i,13.1,-10.2%,-20.4%,0.4%
CCSc1nnnn1-c1ccccc1,i,0.9,-7.8%,4.6%,-2.1%
Cc1cc(F)ccc1S(=O)(=O)Nc1nc2ccccc2nc1Cl,i,-50.6*,1.7%,-0.7%,-0.4%
CCOC(=O)C1(Cc2ccccc2C(F)(F)F)CCN(C(C)CCn2cccn2)CC1 (stereo not given),i,-79.3*,-4.5%,?,-0.4%
Cc1cccc(Nc2cc(C)c3c(O)cccc3n2)c1C,?,-101.1*,-19.8%,2.4%,0.4%
Cc1nn(C)cc1CN1CCCC(C(=O)c2ccc(-c3ccccc3)cc2)C1 (stereo not given),i,-90.6*,-16.9%,-14.1%[11.3 µM],0.3%
CC1CCN(C(=O)c2ccc(NC(=O)c3ccccc3)cc2)CC1,i,-5.7,-14.5%,1.7%,-1.8%
O=C(CN1C(=O)/C(=C\c2cccc(Br)c2)Oc2ccccc21)NCCCN1CCOCC1,/,-51.8*,-28.5%,?,1.9%
Cc1ccc(-c2c[n+](CC(=O)Nc3nc(-c4ccc(F)cc4)cs3)c3n2CCC3)cc1,?,-99.6*,-20.8%,-17.1%,-2.9%
CCOC(=O)N1CCC(N(CCN(C)C)C(=S)Nc2ccc(Oc3ccccc3)cc2)CC1,?,-89.1*,-13.2%,-21.4%,11.6%
OCC1(Cc2cccc(F)c2)CCN(Cc2cccc3nccnc23)CC1,i,?,-14.1%,-17.7%,-1.6%

# Screens: PubChem BioAssay, National Center for Advancing Translational Sciences (NCATS)
